ST2 inh: inhibitors of human ST2 (IL1RL1) binding to IL-33; actives 2.3% (n = 78,000); Q01638; AlphaLISA ST2-Fc/biotin-IL-33 interaction, 1 h; inhibition, % for hits at 17 µM; in the data active = inhibition above about 30%
Target sequence (Q01638 whole entry, looked up): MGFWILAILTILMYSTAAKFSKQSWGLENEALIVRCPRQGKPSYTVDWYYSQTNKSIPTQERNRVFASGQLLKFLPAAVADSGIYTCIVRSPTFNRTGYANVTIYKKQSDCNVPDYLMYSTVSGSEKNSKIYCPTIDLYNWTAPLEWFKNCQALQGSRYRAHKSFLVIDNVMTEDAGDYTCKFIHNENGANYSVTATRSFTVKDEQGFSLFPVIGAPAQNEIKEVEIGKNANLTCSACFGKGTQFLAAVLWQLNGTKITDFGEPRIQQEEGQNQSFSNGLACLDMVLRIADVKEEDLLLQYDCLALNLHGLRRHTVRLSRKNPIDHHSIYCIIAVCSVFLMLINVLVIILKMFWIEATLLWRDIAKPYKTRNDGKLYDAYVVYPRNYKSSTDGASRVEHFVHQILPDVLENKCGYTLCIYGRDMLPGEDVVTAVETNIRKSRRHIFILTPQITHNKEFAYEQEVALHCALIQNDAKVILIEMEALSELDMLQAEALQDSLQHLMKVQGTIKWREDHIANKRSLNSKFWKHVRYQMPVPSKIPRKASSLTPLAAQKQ
Starred values were filed as active, the others as inactive; ! = a repeat was not active. Shown is part of a subset that was picked to be rich in hits.

`CC(C)(C)S(=O)(=O)c1ccsc1S(C)(=O)=O` gave ST2 inh inactive.
For Nc1cc(C(=O)O)ccc1NC1CCCCC1 the results were ST2 inh 31%*.
Screening O=C(Nc1ccc(F)cc1)c1nn(-c2ccc(Cl)cc2)c(=O)c2ccccc12 returned ST2 inh inactive.
N#Cc1c(-n2ncnc2-c2cccs2)sc2c1CCCCC2 was read as ST2 inh 44%*.
`CCC(C)NC(=O)c1cc2cc3ccc(Cl)cc3nc2o1` (stereo not drawn) gave ST2 inh 31%*!.
`O=C(c1ccccc1)c1ccc(/C=C/c2ccccn2)cc1` gave ST2 inh 55%*.
CC1=NN(c2ccc(F)cc2)C(=O)/C1=C/c1ccc(N(C)C)c([N+](=O)[O-])c1 was read as ST2 inh inactive.
Screening CCN(CC)CCCNCc1ccc(Cl)cc1 returned ST2 inh inactive.
`CCC1CCCCN1CCCNC(=O)c1cc2cc3ccc(OC)cc3nc2o1` (stereo not drawn) gave ST2 inh inactive.
For CC1CC(=O)C2=C(C1)OC(N)=C(C#N)C2c1cc(Br)cs1 (stereo not drawn) the results were ST2 inh inactive.
O=[N+]([O-])c1ccc(N2CCN(c3nc(N4CCN(CCO)CC4)nc4ccccc34)CC2)cc1 was read as ST2 inh 31%*.
Cn1c(=O)c2c(nc(NCc3ccco3)n2Cc2c(F)cccc2Cl)n(C)c1=O was read as ST2 inh inactive.
`COc1ccc(CCN=CC2=C(O)CC(c3ccccc3)CC2=O)cc1OC` (stereo not drawn) gave ST2 inh inactive.
For COc1ccc(OC)c(NC(=O)c2ccc(C)c(Br)c2)c1 the results were ST2 inh inactive.
O=C(NCCCN1CCOCC1)N1c2ccccc2Sc2ccccc21 was read as ST2 inh inactive.
CCOC(=O)c1c(NC(=O)c2ccc(Br)s2)sc2c1CCN(C)C2 was read as ST2 inh inactive.
`O=C(c1cccn2c(=O)c3sccc3nc12)N1CCc2ccccc2C1` gave ST2 inh inactive.
`COc1cc2c(C(=O)N3CCC(C)CC3)cn(C)c(=O)c2cc1OC` gave ST2 inh inactive.
`O=[N+]([O-])c1ccc(S(=O)(=O)N2CCN(CCCc3ccccc3)CC2)cc1` gave ST2 inh 34%*.
O=Cc1cn(CCOc2ccc3c(c2)OCO3)c2ccccc12 was read as ST2 inh inactive.
Screening Cc1nnc(NC(=O)CS(=O)(=O)c2cn(Cc3cccc(F)c3)c3ccccc23)s1 returned ST2 inh inactive.
`COc1ccc(NC(=O)N2C[C@@H]3C[C@H](C2)c2ccc(NS(=O)(=O)c4cccc(F)c4)c(=O)n2C3)cc1` gave ST2 inh inactive.
For CC(C)COC(=O)C1C2C=CC3(CN(C(c4ccccc4)c4ccccc4)C(=O)C13)O2 (stereo not drawn) the results were ST2 inh inactive.
Screening Cc1cc(C(F)(F)F)n2nc(C(=O)N[C@@H]3C[C@@H](CO)N(C)C3)cc2n1 returned ST2 inh inactive.
For COC(=O)C1C(=O)C2=C(CC1C)NC(C)=C(C(=O)OC(C)C)C2c1coc2ccccc2c1=O (stereo not drawn) the results were ST2 inh inactive.
`Cc1cc(N2CCN(Cc3ccccc3)CC2)nc(-c2cccnc2)n1` gave ST2 inh inactive.
For COc1ccc2cc(C(=O)NC(C)=O)c(=Nc3ccc(F)cc3)oc2c1 the results were ST2 inh inactive.
CC(=O)Nc1ccc(S(=O)(=O)Nc2ccccc2Cl)cc1 was read as ST2 inh inactive.
For C/C=C/c1cc(O)c(C(=O)C(=O)CC)c(=O)o1 the results were ST2 inh inactive.
For COc1ccc(NC(=O)N[C@H]2C[C@H]3C(=O)N[C@H](Cc4ccccc4)C(=O)N3C2)cc1 the results were ST2 inh inactive.
`CCCC(C)NC(=O)c1ccc([N+](=O)[O-])c(C)c1` (stereo not drawn) gave ST2 inh inactive.
`Cc1ccc(-c2nc3ccccn3c2Nc2ccc3c(c2)OCCO3)o1` gave ST2 inh 35%*.
For O=C1CC(c2ccccc2)CC2=C1C(c1cc3c(cc1[N+](=O)[O-])OCO3)Nc1ccccc1N2 (stereo not drawn) the results were ST2 inh 44%*.
For CNC(=O)CN(C1CCCCC1)S(=O)(=O)c1ccccc1 the results were ST2 inh inactive.
For O=C(c1cccn2c(=O)c3sccc3nc12)N1CCC2(CC1)OCCO2 the results were ST2 inh inactive.
For CC1=NN(c2ccc(Cl)c(C(=O)O)c2)C(=O)/C1=C\c1ccc(Br)cc1 the results were ST2 inh inactive.
`CC1CCN(C(=O)C[C@@H]2O[C@H](CNC(=O)NC3CCCCC3)[C@@H](O)[C@H]2O)CC1` gave ST2 inh inactive.
Screening COc1ccc(OC)c(NC(=O)CC(=O)N2CC[C@@H](O)C2)c1 returned ST2 inh inactive.
For Cn1c(NCCc2ccccc2)nc2c1c(=O)n(Cc1ccc(F)cc1)c(=O)n2C the results were ST2 inh inactive.
Screening COc1ccc(C2CC(C3C(=O)c4ccccc4C3=O)=NN2)cc1 (stereo not drawn) returned ST2 inh 36%*.
For COCCn1c(CNS(=O)(=O)c2ccc(CC(C)C)cc2)nc2cccnc21 the results were ST2 inh inactive.
For Cc1onc(-c2ccccc2)c1C(=O)Nc1cccc(NC(=O)c2c(-c3ccccc3)noc2C)n1 the results were ST2 inh inactive.
`O=C(CN1C(=O)/C(=C\c2ccc(Cl)cc2)Sc2ccccc21)N1CCCCC1` gave ST2 inh 41%*.
Screening O=C(CCS(=O)(=O)c1cccc2nsnc12)Nc1ccc(F)c(F)c1 returned ST2 inh inactive.
CCN1CCN(C(=O)c2sc3ncnc(N4CCCCC4C)c3c2C)CC1 (stereo not drawn) was read as ST2 inh inactive.
Screening O=C1CC(c2ccccc2)CC2=C1C(c1ccccc1Br)Nc1ccccc1N2 (stereo not drawn) returned ST2 inh inactive.
`Clc1ccc(-n2cnc3ccccc32)nc1` gave ST2 inh inactive.
Screening COc1ccc(-c2cccc3ccnn23)c(C)c1 returned ST2 inh inactive.
Cc1cc(Nc2ccccc2)nc(Nc2ccc(NC(=O)c3ccccc3)cc2)n1 was read as ST2 inh 32%*.
For CCOC(=O)CSc1nc2sc3c(c2c(=O)n1-c1ccc(C)cc1)CC(C)(C)OC3 the results were ST2 inh inactive.
`CN(C)S(=O)(=O)c1cc([N+](=O)[O-])ccc1N1CCCCCC1` gave ST2 inh inactive.
Screening COc1cc(/C=C2/C(=O)N(c3ccc(Cl)c(Cl)c3)N=C2C)ccc1OCC#N returned ST2 inh inactive.
For Cc1ccc(/C=C2\N=C(c3ccccc3C)OC2=O)o1 the results were ST2 inh 65%*.
O=C(c1ccccc1Br)N1N=C(c2ccc(Br)cc2)CC1c1ccco1 (stereo not drawn) was read as ST2 inh inactive.
For CCOc1ccc2nc(SCC(=O)N3CCc4ccccc43)sc2c1 the results were ST2 inh inactive.
O=C(CCCN1C(=O)S/C(=C\C=C\c2ccccc2)C1=O)Nc1ccc(C(=O)O)cc1 was read as ST2 inh 32%*.
`COc1ccc(C2C(C#N)=C(N)Oc3n[nH]c(C)c32)cc1OCc1ccccc1` (stereo not drawn) gave ST2 inh inactive.
Screening Cn1cc(C(=O)NC2CC2)c2c3ccccc3n(C)c2c1=O returned ST2 inh inactive.
O=C1NC(=O)c2cc(N=Cc3ccc(Cl)cc3Cl)ccc21 was read as ST2 inh 70%*.
N#Cc1c(C(F)(F)F)cc(-c2cccs2)nc1SCC(=O)Nc1ccc([N+](=O)[O-])cc1 was read as ST2 inh 38%*.
COc1ccc(-n2ncc3c(NCc4ccccc4)ncnc32)cc1 was read as ST2 inh inactive.
`O=C(C1CC1)N1CCc2cc(Br)cc(S(=O)(=O)Nc3ccccc3F)c21` gave ST2 inh inactive.
